C diff growth: inhibitors of Clostridium difficile growth | AID 1259249 | growth activity, negative = inhibition, % at 16 µg/mL (by protocol) | Clostridium difficile clinical isolate growth, OD600, 24 h; active compounds read low | 86,000 compounds, 0.25% hits;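 active = mean growth activity at or below -80% and every replicate also at or below -80%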;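 note: 0% = DMSO wells and -100% = levofloxacin 16 µg/mL wells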
Pf Dd2 inh: inhibitors of Plasmodium falciparum Dd2 growth; 94,000 compounds, 2.3% hits; activity change, % at 10 µM; P. falciparum Dd2 growth, SYBR Green, 72 h; active compounds read low; AID 1159554; in the data active = activity change below about -80%
An asterisk follows results filed as active; ? = inconclusive; / = no result shown; ! = a repeat was not active. Compounds with a hit are over-represented: about 2.4% of the library has one in this group of screens.

SMILES	C diff growth	Pf Dd2 inh
C[C@H]1CN([C@@H](C)CO)S(=O)(=O)c2ccc(C#Cc3ccccc3F)cc2O[C@@H]1CN(C)C(=O)Cc1cccnc1	-1	-59
C[C@@H]1CN([C@@H](C)CO)C(=O)c2cc(NC(=O)C3CCCCC3)ccc2O[C@@H](C)CCCCO[C@H]1CN(C)C(=O)c1ccncc1	3	-14
N#C[C@@H]1[C@H](c2ccc(C3=CCCCC3)cc2)[C@@H](CO)N1C(=O)NC1CCCC1	-5	-83*
C/C=C/c1ccc2c(c1)O[C@H](CN(C)C(=O)C1CCC1)[C@H](C)CN([C@H](C)CO)S2(=O)=O	/	21
Cc1noc(C)c1S(=O)(=O)Nc1ccc2c(c1)C(=O)N([C@H](C)CO)C[C@H](C)[C@@H](CN(C)Cc1ccncc1)OCCCC[C@@H](C)O2	1	62
COCc1cn([C@H]2C[C@@H]3O[C@@H](CO)CC[C@@H]3O[C@@H]2CCc2ccc(-c3ccc(OC)cc3)cc2)nn1	-5	-64
O=C(C1CCCC1)N1CC2(C1)[C@@H](c1ccccc1)[C@H](CO)N2Cc1ccc(Cl)cc1	9	-85*
C[C@@H]1CCCCO[C@H](CN(C)C(=O)CCC(F)(F)F)[C@H](C)CN([C@H](C)CO)C(=O)c2cc(NC(=O)C3CCCCC3)ccc2O1	-18	-55
Cc1ccc(S(=O)(=O)Nc2ccc3c(c2)C(=O)N([C@@H](C)CO)C[C@@H](C)[C@@H](CN(C)S(=O)(=O)c2ccc(C)cc2)OCCCC[C@H](C)O3)cc1	/	-86*
COc1ccc(S(=O)(=O)N(C)C[C@@H]2OCCCC[C@H](C)Oc3ccc(NC(=O)c4ccccc4)cc3C(=O)N([C@@H](C)CO)C[C@H]2C)cc1	21	-84*
O=C(NC1Cc2ccccc2C1)[C@H]1N[C@H]2c3ccc(C4=CCCC4)c(=O)n3C[C@H]2[C@@H]1CO	-3	5
O=C(C[C@@H]1C=C[C@H](NC(=O)Cc2cccnc2)[C@@H](CO)O1)Nc1ccccc1	/	-9
C[C@@H]1CN([C@H](C)CO)C(=O)c2cc(C#Cc3ccccc3F)cnc2O[C@H]1CN(C)C(=O)c1ccc2c(c1)OCO2	6	-86*
COc1ccc(S(=O)(=O)N2CCC3(CC2)CN(Cc2ccncc2)[C@@H](CO)c2[nH]c4cc(OC)ccc4c23)cc1	-8	-87*
C[C@H](CO)N1C[C@H](C)[C@H](CN(C)S(=O)(=O)c2cccs2)Oc2ccc(NC(=O)Cc3cn(C)c4ccccc34)cc2C1=O	/	-86*
C[C@H]1CN([C@@H](C)CO)S(=O)(=O)c2ccc(C#Cc3cccnc3)cc2O[C@H]1CN(C)C	-3	-9
CCCNC(=O)N1CC2(CCN(Cc3ccncc3)CC2)c2c(n(C)c3cc(OC)ccc23)[C@@H]1CO	/	35
C[C@H](CO)N1C[C@H](C)[C@H](CN(C)C(=O)Nc2ccc3c(c2)OCO3)Oc2cc(C#Cc3cccnc3)ccc2S1(=O)=O	-3	?
C[C@@H]1CN([C@H](C)CO)C(=O)c2cc(NC(=O)NC3CCCCC3)ccc2O[C@H]1CN(C)C(=O)Nc1ccc2c(c1)OCO2	5	29
C[C@@H]1CN([C@H](C)CO)C(=O)c2cccc(NC(=O)CCCCCC(=O)Nc3ccccc3N)c2O[C@H]1CN(C)Cc1ccc2c(c1)OCO2	-1	-90*
C[C@H]1CN([C@@H](C)CO)C(=O)c2cccc(NC(=O)C3CCCCC3)c2O[C@H]1CN(C)Cc1ccc(C(=O)Nc2ccccc2N)cc1	-5	-69
Cc1ccc(S(=O)(=O)N(C)C[C@H]2Oc3c(NC(=O)CCCCCC(=O)Nc4ccccc4N)cccc3C(=O)N([C@H](C)CO)C[C@@H]2C)cc1	-4	-65
C[C@@H]1CN([C@H](C)CO)C(=O)c2c(c3ccccc3n2C)-c2ccccc2CO[C@@H]1CN(C)S(=O)(=O)c1ccccc1	/	-9
OC[C@@H]1Nc2ccc(-c3cccc(F)c3)cc2[C@@H]2[C@H]1CCN2Cc1ccncc1	42	-92*
O=C(c1ccccn1)N1CC[C@@H]2[C@@H](CO)Nc3ccc(-c4ccccc4)cc3[C@@H]21	-17	-32
SMILES	C diff growth	Pf Dd2 inh
C[C@@H]1CCCCO[C@@H](CN(C)CC2CC2)[C@H](C)CN([C@@H](C)CO)C(=O)c2cc(NC(=O)Nc3ccccc3)ccc2O1	/	2
COc1ccc(NC(=O)N2CC(=O)N3[C@H](C2)[C@H](c2ccc(C#CCC4CCCC4)cc2)[C@@H]3CO)cc1	-1	-33
COc1ccc2c3c(n(C)c2c1)[C@H](CO)NCC31CCN(Cc2ccc(F)cc2)CC1	26	-83*
COc1ccc(S(=O)(=O)N(C)C[C@@H]2OCCCC[C@@H](C)Oc3ccc(NC(=O)Nc4ccccc4)cc3C(=O)N([C@@H](C)CO)C[C@H]2C)cc1	-6	-74
COc1cccc(CN2[C@@H](CO)[C@@H](c3ccccc3)C23CN(C(=O)C2CC2)C3)c1	-1	-3
COc1ccc(S(=O)(=O)N(C)C[C@@H]2Oc3cc(C#CC4CCCCC4)ccc3S(=O)(=O)N([C@@H](C)CO)C[C@@H]2C)cc1	0	-84*!
CNC[C@@H]1Oc2c(NS(C)(=O)=O)cccc2C(=O)N([C@H](C)CO)C[C@@H]1C	4	-9
CO[C@@H]1CC[C@@H]2CCOc3ccc(C#N)cc3C(=O)N(C)C[C@@H](c3ccccc3)CC(=O)N(C)C[C@H]1O2	-7	/
Cc1noc(C)c1S(=O)(=O)Nc1ccc2c(c1)C(=O)N([C@H](C)CO)C[C@@H](C)[C@@H](CN(C)S(=O)(=O)c1ccc(Cl)cc1)OCCCC[C@H](C)O2	9	-88*
C[C@H](CO)N1C[C@H](C)[C@@H](CN(C)C(=O)c2ccccn2)Oc2ncc(Br)cc2C1=O	0	15
COc1ccc(NC(=O)N2[C@@H]3CNC[C@H]2C3c2ccc(-c3ccc(OC)cc3)cc2)cc1 (stereo partly drawn)	-11	-33
COc1ccc(S(=O)(=O)N(C)C[C@@H]2OCCCC[C@@H](C)Oc3ccc(NS(=O)(=O)c4ccc(C)cc4)cc3C(=O)N([C@H](C)CO)C[C@@H]2C)cc1	5	-14
COc1ccccc1C#Cc1ccc([C@H]2[C@@H](C#N)N(C(=O)C3CCC3)[C@H]2CO)cc1	-4	-90*
C[C@@H]1CCCCO[C@H](CN(C)C(=O)Nc2ccc(C(F)(F)F)cc2)[C@H](C)CN([C@@H](C)CO)C(=O)c2cc(NC(=O)NC3CCCCC3)ccc2O1	1	-71
C[C@@H]1CCCCO[C@@H](CN(C)Cc2ccc(Cl)c(Cl)c2)[C@H](C)CN([C@@H](C)CO)C(=O)c2cc(NC(=O)Nc3ccc4c(c3)OCO4)ccc2O1	-5	-55
CCS(=O)(=O)N1CCCCN2[C@H](CO)[C@@H](c3ccc(-c4cccc(C#N)c4)cc3)[C@@H]2C1	-2	-89*
C[C@H](CO)N1C[C@H](C)[C@H](CN(C)Cc2ccccn2)Oc2ncc(-c3ccc(F)cc3)cc2C1=O	1	/
COc1ccc(NC(=O)Nc2ccc3c(c2)C(=O)N([C@H](C)CO)C[C@H](C)[C@@H](CN(C)CC2CC2)OCCCC[C@H](C)O3)cc1	2	-84*
C[C@@H]1CCCCO[C@@H](CN(C)CC2CCCCC2)[C@H](C)CN([C@H](C)CO)C(=O)c2cc(NC(=O)Nc3cccc4ccccc34)ccc2O1	7	-89*
COc1ccc(-c2ccc(C3[C@@H]4CN(Cc5ccccn5)C[C@H]3N4)cc2)cc1 (stereo partly drawn)	-12	-75
COc1ccc(S(=O)(=O)Nc2ccc3c(c2)CC(=O)N([C@H](C)CO)C[C@@H](C)[C@H](CN(C)Cc2ccc(C(=O)Nc4ccccc4N)cc2)O3)cc1	-5	8
CO[C@H]1CN(C)C(=O)c2ccc(NC(=O)Nc3cccc(Cl)c3)cc2OC[C@@H](C)NC[C@H]1C	/	-23

Screening results (PubChem BioAssay)
